Compounds without any hit were thinned out: in the full panel of roughly 83,000, 20% have a hit.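 Compound tested at a single concentration for 48 hours in 96-well plates; a percent growth value below 10 was scored as active.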 Values without a mark were called inactive. Active and inactive are the calls of the source.
system: SN12C renal; experiment: NCI-60 one-dose screen, 48 h (100 = growth as untreated, 0 = no growth, -100 = all killed); conditions: 10 µM unless noted

| Compound | growth |
| --- | --- |
| O=c1ccn(-c2ncnc3nc[nH]c23)cc1 | 90.3% |
| CCN(CC)c1ccc(CNc2ccnc3ccccc23)cc1 | 64% |
| COc1ccc(CN2CCc3c(Sc4ccccc4)nc(N)nc3C2=O)c(OC)c1 | 53.1% |
| COc1ccc(/C=C\c2cc(OC)c(OC)c(OC)c2)cc1OC(=O)c1cccc(Cn2cc(CCOC(=O)c3cccc(Cn4nnc5c4C(=O)c4ccccc4C5=O)c3)nn2)c1 | 18.9% |
| CCCCN(CCCC)C(=O)CC | 109% |
| O=C1Nc2ccc3c(c2/C1=C\c1cc2c(cc1Br)OCO2)OCO3 | 26.7% |
| O=C1/C(=C/c2ccccc2)CN(C(=O)CCN2CCC(=NO)CC2)C/C1=C\c1ccccc1 | -18.6% (active) |
| COc1ccc2c(c1)[nH]c(=O)c1c3cc(OC)ccc3cn21 | 32.7% |
| COc1ccc(Nc2nc(N)nc3c2CCN(Cc2ccc(OC)cc2OC)C3=O)cc1 | 70.7% |
| Cn1ccc(=O)c(S(N)(=O)=O)c1 | 101% |
| Cc1cc(N/N=C/c2nc(-c3ccccc3)oc2C)c2cc(Br)ccc2n1 | 32.3% |
| Cc1nn(-c2ccc([N+](=O)[O-])cc2)c2ncnc(NCCc3ccccc3)c12 | 102% |
| CCN(CC)CCC(CNc1ccnc2cc(Cl)ccc12)c1ccc(Cl)cc1 (centres undefined) | 42.2% |
| OC(c1cc2cc(Br)ccc2c2cc(Br)ccc12)C1CCCCN1 (centres undefined) | -73.8% (active) |
| C=C1CCC2C3(C)COC(c4c(OC)cccc4OC)OC3CCC2(C)C1C/C=C1/C(=O)OCC1O (centres undefined) | 28.2% |
| COC(=O)c1cc2cc(-c3ccc(OC)cc3)cnc2[nH]1 | 51.9% |
| Cc1ccc(S(=O)(=O)n2cc(C(=O)C(=O)N3CCOCC3)c3ccccc32)cc1 | 87.8% |
| COc1ccc(-c2nc(/C=N/Nc3cc(C)nc4ccc(Cl)cc34)c(C)o2)cc1 | -92.9% (active) |
| O=C1c2ccccc2-c2ccccc2C1(Cl)Cl | -76.1% (active) |
| COc1ccc(-c2cn(-c3cccc(C(=O)/C=C/c4cc(OC)c(OC)c(OC)c4)c3)c(=O)[nH]2)cc1OC | 78.1% |

| Compound | growth |
| --- | --- |
| CCCCCCCCCCCCNC(=O)[C@H]1CSC(c2ccsc2)N1 (some centres undefined) | -87% (active) |
| COc1cc(C2NN=C3c4ccccc4CCC32)cc(OC)c1OC (centres undefined) | 77.7% |
| O=C(N/N=C/C=C\c1ccccc1)C(=O)N/N=C/C=C/c1ccccc1 | 92.6% |
| CN1CCN(Cc2ccc(NC(=O)c3cncc(C#Cc4cnc(N)c5ccncc45)c3)cc2C(F)(F)F)CC1 | 6.05% (active) |
| N=C(N)c1ccc(-c2ccc(-c3ccc4ccccc4c3)s2)cc1 | 95.8% |
| COc1cc(/C=C/C(=O)c2cccc(-n3cc(-c4cc(OC)c(OC)c(OC)c4)[nH]c3=O)c2)cc(OC)c1OC | 11.5% |
| N=C(N)c1ccc(-c2ccc(-c3ccc(-c4cccs4)s3)s2)cc1 | 93.7% |
| COc1ccc(-c2ccc(-c3ccc(C(=N)N)s3)s2)cc1Cl | -83.7% (active) |
| O=c1[nH]c2ccc(Br)cc2c2c1C(c1ccc(Cl)cc1)c1c(ncn3nc(-c4ccco4)nc13)O2 (centres undefined) | 74.3% |
| N=C(N)c1ccc(-c2cc(Cl)cc(Cl)c2)cn1 | 91.6% |
| Cc1nc2ncccc2nc1Nc1ccc(S(=O)(=O)Nc2cncs2)cc1 | 82.7% |
| Cc1cc(N/N=C/c2nc(-c3ccccc3)oc2C)c2cc(Cl)ccc2n1 | -84.9% (active) |
| Cc1nc2ncccc2nc1Nc1ccc(S(=O)(=O)Nc2ccccn2)cc1 | 93.7% |
| NC(=S)N/N=C1\CCCC(C(F)(F)F)C1 (centres undefined) | 85.1% |
| Oc1ccc2cc(Br)ccc2c1-c1c(O)ccc2cc(Br)ccc12 | 60.7% |
| CCC(=O)Oc1ccc(/C(=C(/C)Cc2cccc(OC)c2)c2ccc(OCCN(C)C)cc2)cc1 | 85.9% |
| COC1=C(OC)C(=O)C(CCCCCCCCCC[P+](c2ccccc2)(c2ccccc2)c2ccccc2)=C(C)C1=O | -74.8% (active) |
| O=C(CN1CCN(c2cc3c(cc2F)c(=O)c(C(=O)N/N=C/c2ccccc2O)cn3C2CC2)CC1)N/N=C\c1ccccc1O | 24.7% |
| COc1ccc(-c2ccc(-c3ccc(C(=N)N)cn3)s2)cc1OC | 90.6% |

From PubChem BioAssay (NCI)
